# In the supplement of paper PMC12067926:
# System: Bacillus 1 (Bacillus foraminis)
# Test: relative growth (AUC of 72 h growth curve relative to DMSO control, dAUC) (ratio); higher = more growth (less inhibition), active = hit call of the paper
# Settings: 20 µM;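 active = growth AUC significantly below the DMSO wells by Dunnett test; inactive = the rest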
# Method: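 Environmental bacterial isolates (Iceland stream sediment and Silwood Park soil) and whole stream-sediment communities were grown in LB from a 1:100 dilution with each pesticide at 20 µM (1% DMSO). A600 was read hourly for 72 h and the area under a spline-fitted growth curve (AUC) was computed. dAUC is the mean AUC of 3 biological replicates divided by the mean AUC of the DMSO controls. Significance was tested by Dunnett's test against the DMSO control.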
row,SMILES,relative growth
1,CC1=NNC(=O)N(/N=C/c2cccnc2)C1,1.16 (inactive)
2,Fc1ccc([C@]2(Cn3cncn3)O[C@H]2c2ccccc2Cl)cc1 (racemic),0.994 (inactive)
3,C[C@@H]1[C@@H](c2ccc(Cl)cc2)SC(=O)N1C(=O)NC1CCCCC1,1.06 (inactive)
4,Cc1cc(C2CC2)nc(Nc2ccccc2)n1,0.911 (inactive)
5,CC(C)CC(C)c1sccc1NC(=O)c1cn(C)nc1C(F)(F)F (stereo not given),0.959 (inactive)
6,N#Cc1cc(Br)c(O)c(Br)c1,0.916 (inactive)
7,CC1(C)C(C=C(Cl)Cl)C1C(=O)OC(C#N)c1cccc(Oc2ccccc2)c1 (stereo not given),1.11 (inactive)
8,CN/C(=N\[N+](=O)[O-])NCc1cnc(Cl)s1,1.03 (inactive)
9,O=C(O)c1nc(Cl)ccc1Cl,0.984 (inactive)
10,CNC(=O)CSP(=S)(OC)OC,0.911 (inactive)
11,Clc1ccc(C(c2ccc(Cl)cc2)C(Cl)(Cl)Cl)cc1,1.06 (inactive)
12,Fc1ccc(Oc2ccnc3cc(Cl)cc(Cl)c23)cc1,1.04 (inactive)
13,CCc1cccc(C)c1N(C(=O)CCl)[C@@H](C)COC,1.06 (inactive)
14,CCNC(=O)NC(=O)/C(C#N)=N/OC,1.04 (inactive)
15,CC(C)OC(=O)Nc1cccc(Cl)c1,1.15 (inactive)
16,CS(=O)(=O)NC(=O)c1cc(Oc2ccc(C(F)(F)F)cc2Cl)ccc1[N+](=O)[O-],1.04 (inactive)
17,CCCCCCCCCCCCNC(=N)N,0.691 (active)
18,CN1COCN(Cc2cnc(Cl)s2)/C1=N\[N+](=O)[O-],1.02 (inactive)
19,C[N+]1(C)CCCCC1,1.04 (inactive)
20,O=[N+]([O-])/N=C1\NCCN1Cc1ccc(Cl)nc1,1.06 (inactive)

row,SMILES,relative growth
1,CCCN(CCOc1c(Cl)cc(Cl)cc1Cl)C(=O)n1ccnc1,1.07 (inactive)
2,C[N+](C)(C)CCCl,0.969 (inactive)
3,CCCCc1c(C)nc(NCC)nc1OS(=O)(=O)N(C)C,0.907 (inactive)
4,Oc1ccccc1-c1ccccc1,0.868 (inactive)
5,CC(C)N1C(=O)N(c2ccccc2)CS/C1=N\C(C)(C)C,1.04 (inactive)
6,COC(=O)c1ccccc1S(=O)(=O)NC(=O)Nc1nc(C)nc(OC)n1,1.05 (inactive)
7,CC(C)(C)[C@@H](O)[C@H](Oc1ccc(Cl)cc1)n1cncn1,1.03 (inactive)
8,COP(=S)(OC)SCN1C(=O)c2ccccc2C1=O,1.04 (inactive)
9,CNC(=O)c1cc(C#N)cc(C)c1NC(=O)c1cc(Br)nn1-c1ncccc1Cl,0.935 (inactive)
10,Cc1cc(C(C#N)c2ccc(Cl)cc2)c(Cl)cc1NC(=O)c1cc(I)cc(I)c1O (stereo not given),0.695 (inactive)
11,CO/N=C(/C(=O)OC)c1ccccc1CO/N=C(\C)c1cccc(C(F)(F)F)c1,0.972 (inactive)
12,CC[C@H](C)C1O[C@]2(C=C[C@@H]1C)C[C@@H]1C[C@@H](C/C=C(\C)[C@@H](O[C@H]3C[C@H](OC)[C@@H](O[C@H]4C[C@H](OC)[C@H](NC)[C@H](C)O4)[C@H](C)O3)[C@@H](C)/C=C/C=C3\CO[C@@H]4[C@H](O)C(C)=C[C@@H](C(=O)O1)[C@]34O)O2 (stereo not given in full),0.928 (inactive)
13,N#C/N=C1\SCCN1Cc1ccc(Cl)nc1,1.08 (inactive)
14,CSc1nnc(C(C)(C)C)c(=O)n1N,0.94 (inactive)
15,CC[C@H]1CCC[C@H](O[C@H]2CC[C@H](N(C)C)[C@@H](C)O2)[C@@H](C)C(=O)C2=C[C@@H]3[C@@H](C=C(C)[C@@H]4C[C@@H](O[C@@H]5O[C@@H](C)[C@H](OC)[C@@H](OC)[C@H]5OC)C[C@@H]34)[C@@H]2CC(=O)O1.CC[C@H]1CCC[C@H](O[C@H]2CC[C@H](N(C)C)[C@@H](C)O2)[C@@H](C)C(=O)C2=C[C@H]3[C@@H]4C[C@H](O[C@@H]5O[C@@H](C)[C@H](OC)[C@@H](OC)[C@H]5OC)C[C@H]4C=C[C@H]3C2CC(=O)O1,1.04 (inactive)
16,CCCSP(=O)(OCC)Oc1ccc(Br)cc1Cl (stereo not given),1.07 (inactive)
17,N#Cc1c(Cl)c(Cl)c(Cl)c(C#N)c1Cl,0.955 (inactive)
18,O=C(NCCc1ncc(C(F)(F)F)cc1Cl)c1ccccc1C(F)(F)F,0.999 (inactive)
19,CSc1nc(NC(C)C)nc(NC(C)C)n1,0.945 (inactive)
20,O=C(Nc1ccc(F)cc1F)c1cccnc1Oc1cccc(C(F)(F)F)c1,1.07 (inactive)
